Values joined by “and” are separate entries in the source; they are usually repeats but may differ in a detail not shown here. Equal entries are not always repeated.
Columns and labels:
Format in all cases: functional
[1] = target: Solute carrier family 2, facilitated glucose transporter member 1 (Homo sapiens) (UniProt P11166); assay: ST_JUDE_LEISH: Cytotoxicity at 2uM final concentration against transgenic Leishmania Mexicana promastigotes LmGLUT1 that are glucose transport deficient and complemented with the human glucose transporter GLUT1. Activity is measured by DNA content using SYBR green in vitro
[2] = target: Hexose transporter 1 (Plasmodium falciparum) (UniProt O97467); assay: ST_JUDE_LEISH: Cytotoxicity at 2uM final concentration against transgenic Leishmania Mexicana promastigotes LmPfHT that are glucose transport deficient and complemented with the Plasmodium falciparum hexose transporter. Activity is measured by DNA content using SYBR green in vitro
[3] = target: Glucose transporter (Leishmania mexicana) (UniProt O61059); assay: ST_JUDE_LEISH: Cytotoxicity at 2uM final concentration against transgenic Leishmania Mexicana promastigotes LmGT2 that are glucose transport deficient and complemented with the L. Mexicana glucose transporter 2. Activity is measured by DNA content using SYBR green in vitro

Chain of Solute carrier family 2, facilitated glucose transporter member 1 (Homo sapiens) (P11166 whole entry): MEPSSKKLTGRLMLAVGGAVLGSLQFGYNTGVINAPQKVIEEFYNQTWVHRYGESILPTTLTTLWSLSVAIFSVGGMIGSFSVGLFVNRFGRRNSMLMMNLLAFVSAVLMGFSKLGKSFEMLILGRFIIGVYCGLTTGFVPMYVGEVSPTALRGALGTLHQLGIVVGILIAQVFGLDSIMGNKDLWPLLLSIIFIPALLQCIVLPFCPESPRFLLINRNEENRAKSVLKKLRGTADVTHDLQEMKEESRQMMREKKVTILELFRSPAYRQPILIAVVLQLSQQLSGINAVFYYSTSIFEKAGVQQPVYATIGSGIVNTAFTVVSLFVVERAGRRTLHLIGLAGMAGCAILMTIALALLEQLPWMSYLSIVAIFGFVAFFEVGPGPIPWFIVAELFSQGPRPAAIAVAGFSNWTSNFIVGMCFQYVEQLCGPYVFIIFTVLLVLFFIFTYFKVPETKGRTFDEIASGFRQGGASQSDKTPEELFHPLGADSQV

Row | Structure (SMILES) | inhibition [1] | inhibition [2] | inhibition [3]
1 | CC(C)C1C(O)=C(c2ccc3ccccc3c2)C(=O)N1Cc1cccc(F)c1 (stereo not drawn) | 6.97% | 7.53% | 8.55%
2 | Oc1ccc(CCNc2nc(NCc3ccccc3Oc3ccc(C(F)(F)F)cc3)nc(N3CCNCC3)n2)cc1 | -0.98% | -1.74% | -2.4%
3 | COc1cc(C(=O)NCCCN2CCN(c3cc(Cl)ccc3OC)CC2)ccc1-c1nc2cc(Cl)c(Cl)cc2[nH]1 | 6.79% | 6.15% | 5.03%
4 | Cc1cc(OCc2ccncc2)cc2c1C(=O)CC(C)(C)O2 | -0.52% | 2.18% | 0.39%
5 | O=C(Nc1ccccc1)c1ccc(N2CCC(COc3cccc(C(F)(F)F)c3)CC2)nc1 | 1.05% | 1.65% | 1.07%
6 | COc1ccc(CCNCC(O)COc2nccc3c(S(=O)(=O)N4CCCNCC4)cccc23)cc1OC (stereo not drawn) | -1.57% | -1.2% | -2.89%
7 | COc1cc(NC(=O)c2sc(-c3ccc(Cl)cc3)cc2NC(=O)CN2CC[C@@H](O)C2)ccc1OCCN1CCCC1 | 23.1% | 15.1% | 4.88%
8 | COc1cc2ccccc2cc1CCNCCCCNCCc1cc2ccccc2cc1OC | 101% | 82.7% | 104%
9 | O=C(Nc1cccc(-c2cccc(-c3nc4cc(F)ccc4[nH]3)c2)c1)c1ccoc1 | 2.86% | 1.64% | 4.95%
10 | Cc1ccc2[nH]c3ccccc3c(=O)c2c1 | 0.1% | 1.92% | 1.77%
11 | COc1ccc2ncc(F)c([C@H](O)CN3CCC(NCc4ccc5c(c4)OCCO5)CC3)c2c1 | 4.19% | 2.23% | 1.28%
12 | CCCCCCOc1ccc(C(=O)NCCC2CCN(CCCCCNC(=O)C=Cc3ccc(Cl)c(Cl)c3)CC2)cc1 | -0.8% | -0.99% | -0.17%
13 | O=C(Nc1ccc(Cl)cc1)c1ccc(CN2CCCN(Cc3cccc(F)c3)CC2)cc1 | -0.02% | 5.11% | 3.31%
14 | Cc1cccc(CCCNC(=O)CN(c2cccc(C(F)(F)F)c2)S(=O)(=O)c2ccc(C(F)(F)F)cc2)c1 | 5.38% | 4.48% | 4.63%
15 | O=C(Nc1ccc(Br)cc1)c1cc(Br)ccc1NS(=O)(=O)c1cc(C(F)(F)F)cc(C(F)(F)F)c1 | -2.23% | 0.04% | -0.28%
16 | CCc1ccc(NC(=O)N(CCCN2CCN(C)CC2)Cc2csc(-c3ccc(CNCc4ccccc4)cc3)n2)cc1 | -1.59% | -0.93% | 3.09%
17 | CCOc1c(OC)ccc2c1CCN(CCN1CCC(CNC(=O)c3ccc(-c4ccc(C(F)(F)F)cc4)cc3)CC1)C2 | -1.88% | -0.64% | 0.24%
18 | COc1ccc(NC(=O)C2c3ccccc3C(=O)N(CC(C)C)C2c2cccs2)cc1OC (stereo not drawn) | -0.36% | 0.34% | 0.28%
19 | COCCNCc1ccc(-c2ccc(CNc3ccc4ncccc4c3)cc2)cc1 | 2% | 4.18% | 1.36%
20 | CN(C)CCN(C)Cc1cccc(-c2cccc(NC(=O)c3cccc(C#N)c3)c2)c1 | 2.87% | 2.86% | 4.89%
21 | CCCN1CCN(CCCNc2c3ccccc3nc3ccccc23)CC1 | 73.1% | 78.2% | 65.1%
22 | Oc1ccc2ccccc2c1C=NNc1nc(=Nc2ccccc2)[nH]c(=Nc2ccccc2)[nH]1 | 3.37% | 3.44% | 2.92%
23 | COC(=O)c1ccc2nc(-c3cc(OC)c(O)c(C(=O)NC4CCN(Cc5ccccc5)CC4)c3)[nH]c2c1 | 8.4% | 5.32% | 7.01%
24 | CN1CCC(NC(=O)c2cc(Oc3ccc4c(c3)CCN4C(=O)Nc3cccc(C(F)(F)F)c3)ccn2)CC1 | 3.67% | 6.55% | 1.74%

Row | Structure (SMILES) | inhibition [1] | inhibition [2] | inhibition [3]
25 | N=C(N)c1ccc(C=Cc2ccc(C(=N)N)cc2O)cc1 | -0.26% | -0.04% | -0.9%
26 | CCNc1cc(C(=O)N[C@@H](Cc2ccccc2)[C@H](O)CNC2(CC)CC2)cc(N2CCCCS2(=O)=O)c1 | -3.85% | 2.01% | -2.45%
27 | CC(=O)NCC(=O)NC1=NC(=N)N(OCc2ccc3ccccc3c2)C(C)(C)N1 | 2.26% | 1.66% | 0.35%
28 | O=C(Cc1ccccc1)NC(CCN1CCC(O)(c2cccc(C(F)(F)F)c2)CC1)c1ccc(Cl)c(Cl)c1 (stereo not drawn) | 4.97% | 1.61% | 0.53%
29 | CCc1ccc(CN2CCC(CNC(=O)c3cc(-c4cccc(C(F)(F)F)c4)cs3)C2)cc1 (stereo not drawn) | -2.78% | -0.98% | -1.61%
30 | O=C(NCCCN1CCC(Cc2ccccc2)CC1)c1cc2c(Cl)nc3ccccc3c2s1 | 0.05% | 1.9% | -0.45%
31 | COC(=O)c1cccc(CNCc2ccc(-c3ccc(-c4nc5cc(C(F)(F)F)ccc5[nH]4)cc3)cc2)c1 | 3.94% | 1.94% | 2.35%
32 | CCOC(=O)CN1Cc2cc(NCc3ccc4ccc5nc(C)[nH]c(=O)c5c4c3)ccc2C1=O | 0.55% | 1.98% | -0.88%
33 | Fc1cc(Cl)ccc1Nc1ccnc2cc(-c3ccc(CN4CCNCC4)o3)ccc12 | 1.02% | 1.16% | 1.34%
34 | CCCC(C)c1cnc2nc(N)nc(N)c2c1C (stereo not drawn) | 3.61% | 4.91% | 4.24%
35 | Cc1c(F)cc(C(=O)NC2CC2)cc1-c1ccc2c(cnn2S(=O)(=O)c2ccc(Cl)s2)c1 | 3.04% | 1.53% | 0.9%
36 | Cc1nc2c(c(O)c1Cl)-c1ccc(Oc3cccc(C(F)(F)F)c3)cc1C2=O | 2.13% and 1.44% | 2.5% and 1.39% | 1.75% and 2.09%
37 | CCn1cnc2c(N3CCCS3(=O)=O)cc(C(=O)N[C@@H](Cc3ccccc3)[C@H](O)CNC(C)(C)c3cccc(C(F)(F)F)c3)cc21 | 3.01% | 2.45% | 2.04%
38 | Cc1cccc2nc(-c3ccc(-c4ccc(CN5CCN(CCN6CCOCC6)CC5)cc4)cc3)[nH]c12 | 6.69% | 8.97% | -1.08%
39 | Cc1cccc(C(=O)Nc2ccnc(N3CCC(N(C)Cc4cccc(C#N)c4)CC3)c2)c1 | 4.5% | 5.56% | 4.5%
40 | Cn1nccc1C(=O)NCCNCc1cccc(-c2ccc(-c3nc4ccccc4[nH]3)s2)c1 | -0.55% | -0.8% | -1.72%
41 | Cc1cc(Cl)c(S(=O)(=O)N2CCc3ccccc32)cc1OCC(=O)NC1CCCCC1 | 2.33% | 1.17% | 2.14%
42 | O=C(/C=N/O)Nc1ccccc1[N+](=O)[O-] | -1.31% | 0.8% | 0.39%
43 | COc1ccc(-c2ccc(NC(=O)c3ccc(C#N)cc3)cc2)cc1CN1CCN(C)CC1 | 4.24% | 1.9% | 2.76%
44 | CC(C)N1CCN(C(=O)c2ccc(CN(C)CCCN3CCN(c4cccc(Cl)c4Cl)CC3)s2)CC1 | 0.58% | 0.7% | 0.8%
45 | Cc1cc(NCCC(=O)NCCOc2ccccc2)nc(NCc2ccccc2C)n1 | 3.15% | 0.58% | 0.45%
46 | Cc1ccc(-c2nc(N3CCN(C(=O)c4ccco4)CC3)c3ccc(Cl)cc3n2)cc1 | 1.17% | 2.21% | 2.34%
47 | Cc1cc(-c2cnc(N)c(-c3ccc(N4CCN(C)CC4)nc3)c2)cc(C)c1O | 1.2% | 0.69% | 0.74%
48 | CN1CCN(CC(=O)Nc2ccc(-c3ccc(-c4nc5ccccc5[nH]4)s3)cc2)CC1 | 1.26% | 3.57% | 2.3%

Row | Structure (SMILES) | inhibition [1] | inhibition [2] | inhibition [3]
49 | CCN1CCC(NCc2ccc(-c3ccc(Cl)cc3)cc2)CC1 | 23.6% | 11% | 7.91%
50 | Cc1cc(O)c(-c2ccc(Oc3ccc(F)cc3)cc2)c(C)n1 | 0.78% | -0.19% | -3.08%
51 | Cc1ccc(Cn2cnc(N3CC(C)NC(C)C3)cc2=O)cc1NC(=O)Nc1ccc(-c2ccccc2)cc1 (stereo not drawn) | -0.2% | -0.46% | -0.19%
52 | C=CCOc1ccc(-c2c(C)[nH]c(C)c(Br)c2=O)cc1 | 2.12% | 2.01% | -0.17%
53 | CC(Cc1ccc(OCc2ccccc2)cc1)Nc1nc(O)c2ccccc2n1 (stereo not drawn) | 2.96% | 1.33% | 3.22%
54 | CN(Cc1cccc(C#N)c1)C1CCN(c2cc(NC(=O)c3cccc(F)c3)ccn2)CC1 | 3.81% | 5.32% | 4.33%
55 | CN(C)CCOc1cc(NC(=O)Nc2ccc(-c3ccncc3)c3ccccc23)ccc1I | 6.39% | 8.78% | 1.62%
56 | CCCC(CNCc1cccc(OC(F)(F)F)c1)CNc1cc(=O)c2ccccc2[nH]1 (stereo not drawn) | 3.23% | 3.46% | 2.94%
57 | OCC1CCN(Cc2ccc(-c3ccc(-c4nc5cc(C(F)(F)F)ccc5[nH]4)s3)cc2)CC1 | 1.82% | 0.23% | 1.7%
58 | N=C(N)NC(=O)Nc1cc(Br)c(Cl)c(Br)c1 | -0.91% | -1.3% | -1.76%
59 | COc1cc(F)c2ncc(Cl)c(CCN3CCC(NCc4ccc5c(n4)NC(=O)CO5)CC3)c2c1 | 3.28% | 4.15% | -1.5%
60 | COCCN1CCN(Cc2ccc(-c3ccc(-c4nc5cc(F)ccc5[nH]4)cc3)cc2)CC1 | 6.74% | 3% | 0.87%
61 | O=C(CNC1CCCCC1)Nc1cccc(C(=O)Nc2cccc(C(F)(F)F)c2)c1 | -1.07% | -0.66% | -1.14%
62 | O=C(Nc1ccc(-c2ccc(-c3nc4ccccc4[nH]3)s2)cc1)Nc1ccc(Cl)c(Cl)c1 | 9.56% | 8.71% | 11.2%
63 | Cc1[nH]c(C)c(-c2ccc(OCCCc3ccccn3)cc2)c(=O)c1Br | 8.98% | 6.12% | 8.48%
64 | COc1ccc2nccc([C@@H](O)CN3CCC(NCCOc4ccc(F)cc4[N+](=O)[O-])CC3)c2c1 | -1.59% | -1% | 1.61%
65 | COc1ccc(-c2cc(NCc3ccc(-n4ccnc4)cc3)nc(Nc3ccccc3)n2)cc1 | 2.37% | 0.85% | 1.83%
66 | COc1ccc2c(=NN=Cc3cccc(Cl)c3)cc(C)[nH]c2c1 | 2.13% | 0.71% | -0.53%
67 | CCN(c1ccc(F)cc1)S(=O)(=O)c1cc(Br)cc2c1N(C(=O)C1CC1)CC2 | 0.4% | 1.32% | 3.74%
68 | N=C(N)Nc1nc(-c2cccc(NC(=O)NCCc3c[nH]c4ccc(OCc5ccccc5)cc34)c2)cs1 | 0.6% | 1.4% | 0.56%
69 | CCOc1cccc(C(=O)Nc2cccc(CN3CCCN(Cc4ccc(O)cc4)CC3)c2)c1 | 3.17% | 3.14% | 5.38%
70 | Cc1ccc(N2C(N)=NC(N)=NC2(C)C)cc1 | 2.52% | 2.98% | 2.39%
71 | CC(=O)Nc1cccc(CNCc2ccc(-c3cnc(N4CCCC(C)(C)C4)nc3)cc2)c1 | -2.79% | 3.36% | 0.65%

Source: ChEMBL document CHEMBL3433997, “St. Jude Leishmania screening dataset” (2016)
